Among the data in PubChem BioAssay (Tox21) are outcome values, retold here.

Inconclusive results are not listed. Active and inactive are the calls of the source. Calls come from the whole dose curve; as a rule, active = well fitted inhibition curve with a large enough effect in the repeat runs; inconclusive = weak or mixed curves; inactive = no such curve, though single readings can be large or run the other way.

The target of this experiment is Estrogen receptor (Homo sapiens) (UniProt P03372). As to the kind of experiment: qHTS assay to identify small molecule antagonists of the estrogen receptor alpha (ER-alpha) signaling pathway using the BG1 cell line in the presence of 0.1 nM 17-beta-estradiol (AID 1259244). Note: nearly all actives have a fitted effect of over 50% in size. To be noted: VM7Luc4E2 (BG1) ERE-luciferase, antagonist mode, 0.1 nM E2, 22 h; series mostly up to 92.4 µM. The procedure, abridged: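 VM7Luc4E2 cells (endogenous full-length ER-alpha, 4×ERE-luciferase), kept 5 days in phenol red-free, charcoal-stripped FBS medium; 4,000 cells/well. Compounds added with 0.1 nM (final) 17beta-estradiol, 22 hr at 37C; luminescence read with ONE-Glo after 30 min.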
Sequence of Estrogen receptor (Homo sapiens) (P03372 whole entry, looked up): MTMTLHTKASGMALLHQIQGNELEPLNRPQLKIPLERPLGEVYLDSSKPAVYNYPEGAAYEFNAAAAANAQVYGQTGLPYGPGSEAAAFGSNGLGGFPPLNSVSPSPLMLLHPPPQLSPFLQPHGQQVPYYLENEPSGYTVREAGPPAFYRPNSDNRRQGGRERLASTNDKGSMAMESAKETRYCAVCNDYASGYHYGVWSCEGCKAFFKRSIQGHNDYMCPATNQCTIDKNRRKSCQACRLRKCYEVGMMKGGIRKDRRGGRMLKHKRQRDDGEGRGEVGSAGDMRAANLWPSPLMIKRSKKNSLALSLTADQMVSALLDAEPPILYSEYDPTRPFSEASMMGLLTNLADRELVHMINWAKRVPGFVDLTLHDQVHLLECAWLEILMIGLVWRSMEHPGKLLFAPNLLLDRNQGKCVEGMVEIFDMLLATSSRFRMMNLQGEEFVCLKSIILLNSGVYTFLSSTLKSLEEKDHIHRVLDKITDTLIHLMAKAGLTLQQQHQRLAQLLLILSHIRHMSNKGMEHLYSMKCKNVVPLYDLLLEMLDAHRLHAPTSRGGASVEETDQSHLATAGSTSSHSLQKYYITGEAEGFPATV
(In general: Quantitative high-throughput screening tests each substance at several concentrations.)
Take `CCCCCCCCCC[N+](C)(C)[O-]`: the result was inactive.

Consider `CO[C@@]1(NC(=O)CSC[C@@H](N)C(=O)O)C(=O)N2C(C(=O)O)=C(CSc3nnnn3C)CS[C@@H]21`, for which the outcome was inactive.

`CC(=O)O[C@@]12CO[C@@H]1C[C@H](O)[C@@]1(C)C(=O)[C@H](O)C3=C(C)[C@@H](OC(=O)[C@H](O)[C@@H](NC(=O)OC(C)(C)C)c4ccccc4)C[C@@](O)([C@@H](OC(=O)c4ccccc4)[C@H]21)C3(C)C`: the outcome was inactive.

For `CC1(C)OC[C@@H](COC(=O)CCc2ccc(OC[C@@H](O)CNCCNC(=O)N3CCOCC3)cc2)O1`, the outcome was inactive.

`Cc1ccc(C(=O)c2ccc(CC(=O)O)n2C)cc1`: the outcome was inactive.

On to `O=S(=O)(O)c1cccc(S(=O)(=O)O)c1`, for which the result was inactive.

For the compound `CCCCCCCC1CCCC1=O` (centres undefined), the result was inactive.

`CC(=O)N1C[C@H](O)C[C@H]1C(=O)O`: the outcome was inactive.

In the case of `CCCOC(=O)CC`, the outcome was inactive.

For the compound `O=C(O)Cc1csc(-c2ccc(Cl)cc2)n1`, the outcome was inactive.

On to `Nc1c2c(nc3c1CCC3)CCCC2`, for which the outcome was inactive.

As for `O=[N+]([O-])c1cncn1CCN1CCOCC1`, the result was inactive.

Take `COCCOC[C@H](CC1(C(=O)NC2CCC(C(=O)O)CC2)CCCC1)C(=O)Oc1ccc2c(c1)CCC2` (some centres undefined): the outcome was inactive.

For `CCCCOCCOC(=O)COc1cc(Cl)c(Cl)cc1Cl`, the outcome was inactive.

Take `Cc1ccc(-c2ccccc2C#N)cc1`: the outcome was inactive.

For `CCOC(=O)COc1cc(-n2ncc(C(F)(F)F)c(C)c2=O)c(F)cc1Cl`, the result was inactive.

Regarding `CCOC(=O)C(=O)CCCCCCl`, the result was inactive.

As for `CC1CCC(CO)CC1` (centres undefined), the outcome was inactive.

In the case of `Cc1onc(-c2c(Cl)cccc2Cl)c1C(=O)Cl`, the outcome was inactive.
